Shiga inhibitor: blocks Shiga toxin action in Vero cells; 290,000 compounds, 9.2% hits; AID 2315; inhibition, % at 38.7 µM; Vero cells, Shiga toxin protein synthesis inhibition reporter; in the data active = inhibition mostly above about 28%, no sharp cut-off; inactive = mostly below about 43%; note: 0% is about no effect
Cycloheximide cs: counter-screen hit for Shiga toxin inhibitors, cycloheximide. 300,000 compounds, 12% hits. AID 2314. cell reporter, cycloheximide protein synthesis inhibition counterscreen. max response, %; in the data active = max response mostly above about 13%, no sharp cut-off; inactive = mostly below about 14%; note: read at 38.3 µM for the half of the compounds with a filed dose; 0% is about no effect
HCMV antiviral: blocks human cytomegalovirus replication; HFF cells, HCMV-luciferase reporter, 72 h; stronger effect = lower value; AID 1259415; 410,000 compounds, 4.5% hits; activity change, negative = inhibition, % at 57.5 µM; in the data active = activity change below about -60%; inconclusive = no clear call, values can overlap the other calls; inactive = above about -39%; note: % is set by controls: 0 for no effect and ±100 for the full control effect
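Compounds were evaluated in HFFs infected with an HCMV luciferase reporter virus (MOI 1 PFU/cell). Luciferase in lysates collected 72 h post infection served as the replication measure.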
Pf growth 96h: P. falciparum growth inhibition at 96 hour, primary screen for plastid delayed-death inhibitors. P. falciparum luciferase reporter growth, 96 h. Potency, µM (titrated, usually from 28.7 µM), without a hit: top-dose activity change, negative = inhibition, actives largely listed as inhibitors. 320,000 compounds, 6.9% hits. AID 504834; note: potency is the fitted concentration of half-maximal effect; % is set by controls: 0 for no effect and ±100 for the full control effect
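Readout is luminescence from an integrated firefly luciferase in P. falciparum. Red cells, 2% hematocrit and 0.05% parasitemia final, were cultured with compound through two parasite generations (96 hours) at 37 C, 5% CO2.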
Pf growth 48h: inhibits P. falciparum growth in the first generation, 48 h. Potency, µM (doses to about 28.7 µM), inactives show top-dose activity change, negative = inhibition, hits mostly inhibitors. 310,000 compounds, 5.9% hits. P. falciparum luciferase growth in erythrocytes, 48 h; note: potency is the fitted concentration of half-maximal effect; % is set by controls: 0 for no effect and ±100 for the full control effect
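Here the parasites carry a stable luciferase gene and grow inside erythrocytes in Albumax-based RPMI medium with compound for one erythrocytic cycle. Activity is scored as loss of luminescent signal.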
An asterisk follows results filed as active; i = inactive; ? = inconclusive; · = no result given; + = active, no number; [ ] = another dose, or the depositor's remark. This is a sample that favours compounds with a hit; in the whole collection about 20% have one here. Unless noted, calls come from the whole dose curve; as a rule, active = well fitted inhibition curve with a large enough effect; inconclusive = small, poorly fitted or top-dose-only effect, or another doubt; inactive = no such curve, though single readings can be large or run the other way.

SMILES	Shiga inhibitor	Cycloheximide cs	HCMV antiviral	Pf growth 96h	Pf growth 48h
COc1ccc(-c2csc(C(O)c3ccc(F)c(F)c3)n2)cc1 (stereo unspecified)	·	·	-8	·	·
Cc1nn(C)cc1C(C)NC(=O)c1cc(COc2c(F)cccc2F)on1 (stereo unspecified)	-7	7	-29	i	31%
CC(C)C[C@@]12C(=O)N(c3cccc(Br)c3)C(=O)N1[C@H](c1ccc(Cl)cc1)[C@@H]1C(=O)N(C3CCCCC3)C(=O)[C@@H]12	·	·	5	?	2.6µM*
S=C(NCCCc1cnc[nH]1)NCCCN(Cc1ccc(Cl)cc1)c1ccc(Br)cn1	·	·	-6	·	·
Cc1nn(CCCC(=O)NCc2ccccc2)c(=O)c2nccn12	-1	-4	9	1µM*	9%
COC(=O)/C=C/CC(C)OS(N)(=O)=O (stereo unspecified)	-11	-2	-19	-27%	7%
COc1cc(OC)c2c(-c3ccccc3)cc(=O)oc2c1C(CCN1CCN(c2ccccc2)CC1)c1ccc(N(C)C)cc1 (stereo unspecified)	-3	-3	-3	4.1µM*	5.2µM*
Cc1ccc(-c2[nH]nc(N)c2N=Nc2ccccc2C)cc1	25	-3	-65*	177%	?
COc1ccc(NC(=O)CCS(=O)(=O)c2ccc3c(c2)n(C)c(=O)c(=O)n3C)cc1Cl	·	·	16	·	·
O=C1C=C(c2ccoc2)N2CCC[C@H]2C1	·	·	13	·	·
Cc1ccc(CNc2ccc3c(c2)ncn3C(C)C)cc1	61*	36*	22	?	-14%
COc1ccc(S(=O)(=O)NCCc2c[nH]c3ccc(C)cc23)cc1	-3	-1	16	6%	2%
O=C1C(C23CC4CC(CC(C4)C2)C3)C(=O)N(c2ccccc2)N1c1ccccc1	9	-6	5	7.4µM*	-9%
CCOC(=O)c1ccccc1NC(=O)C1CCN(c2ncnc3sc(C)c(C)c23)CC1	·	·	·	-14%	10µM*
COc1ccc(-c2nnc(-c3cc4ccccc4oc3=O)o2)cc1	15	10	26	12µM*	13%
N/C(CN1CCCC1=O)=N\OC(=O)c1ccc(Cl)cc1	-4	15*	39	12µM*	1%
N#Cc1nc(-c2ccccc2)oc1NCc1ccco1	+	24*	99	29%	8%
CCC(NC(=O)COc1cc2c(c3oc(=O)c(C)c(C)c13)CCC(C)(C)O2)C(=O)O (stereo unspecified)	-11	-3	-35	?	11%[0.00184 µM]
COC(=O)c1cc(CNC(=O)c2ccc(S(=O)(=O)N(C)c3ccccc3)cc2)ccc1OC	·	·	-2	12µM*	3.7µM*
Cc1ccc(N(CC(=O)Nc2ccc(Br)c(C)c2)S(=O)(=O)c2c(C)[nH]c(=O)[nH]c2=O)cc1	-4	-4	-30	?	5%
COc1ccc(Cc2nc3ccc(C(=O)N4CCC[C@H]4CO)cc3o2)cc1	25	-3	37	18%	-12%
CC(=O)NC(NC(=S)Nc1ccc(S(N)(=O)=O)cc1)C(Cl)(Cl)Cl (stereo unspecified)	16	-2	18	-13%	-8%
CCOc1ccc(-n2c(=O)c3c4c(sc3n(CC(=O)NC(C)CC)c2=O)CCC4)cc1 (stereo unspecified)	·	·	9	·	·
COc1cc(-c2cc(C(=O)Nc3nc4ccccc4s3)c3ccccc3n2)cc(OC)c1OC	3	18*	20	0%	-5%
CC(C)Oc1ccccc1/C=N/NC(=O)C1CC1	·	·	-37	·	·
SMILES	Shiga inhibitor	Cycloheximide cs	HCMV antiviral	Pf growth 96h	Pf growth 48h
CCOC(=O)c1c(C=O)c(C)n(Cc2ccc(Cl)cc2)c1C	-14	6	-24	?	1.9µM*
CN1C(=O)c2ccc(C(=O)Nc3nccs3)cc2C1=O	31	17	-20	16%	6%
CCn1nc(NC(=O)c2ccco2)c2cc3cc(C)ccc3nc21	28	9.8*	4	7%	-11%
Cc1ccnc(Nc2nc(-c3ccc(O)cc3O)cs2)c1	22*	25*	43	-60%	66%
CCCc1cnc(N2CCN(C(=O)c3ccc(OC)cc3)CC2)nc1	-8	1	·	?	?
COc1ccc(OC)c(NC(=O)CSc2nnc(Cc3cccn3C)n2-c2ccc(F)cc2)c1	21	-3	32	-13%	13µM*
O=C(Nc1ccc(Cl)c(Cl)c1)N1CCCCCC1	90*	51*	97	40%	60%
Cc1ccc(C)c(NC(=S)N=Nc2c(O)n(C)c3ccc(S(=O)(=O)N4CCOCC4)cc23)c1	-5	-2	?	-9%	6.6µM*
Cc1cc(C)c(C#N)c(SCC(=O)C(C)(C)C)n1	13	12	-39	-5%	9%
CC(C)Oc1ccc(CNC(=O)c2ccc(NC(=O)c3nsc4ccccc34)cc2)cc1	·	·	68	·	·
CC1OC(OC2C(O)CC(OC3C(O)CC(OC4CCC5(C)C(CCC6C5CCC5(C)C(C7=CC(=O)OC7)C(O)CC65O)C4)OC3C)OC2C)CC(O)C1O (stereo unspecified)	·	·	-97*	·	·
O=C(c1cc2ccccc2oc1=O)N(Cc1ccc2c(c1)OCO2)Cc1ccco1	110*	8	-5	4%	-7%
COc1ccccc1NC(=O)CSCC(=O)N1c2ccccc2CCc2ccccc21	-12	-2	-28	5.9µM*	?
Cc1nn(-c2ccccc2)c(Cl)c1/C=C1\SC(=S)N(C)C1=O	-5	1	23	?	1%
N/C(=N\OC(=O)C12CC3CC(CC(C3)C1)C2)c1ccncc1	28	7	5	?	10µM*
Cc1cc(NC(=O)c2ccc3sc([C@@H]4O[C@H](CO)[C@H](O)[C@H](O)[C@H]4O)nc3c2)no1	·	·	-8	·	·
COc1ccc(C(=O)N2CCc3c([nH]c4ccccc34)C2C(F)(F)F)cc1 (stereo unspecified)	-5	-2	-60*	?	?
COC(=O)c1ccc2c(=O)n(CCCN3CCCC3=O)c(=S)[nH]c2c1	-8	-1	-20	-19%	12µM*
O=C(O)CN1CCN(Cc2ccc(F)cc2Cl)C1=O	-6	2	-4	8.3µM*	?
COc1ccccc1NC(=S)NC(=O)c1c(-c2ccccc2Cl)noc1C	-3	7	?	22%	?
COc1cccc(-n2nnnc2SCC(=O)NCCc2ccccc2)c1	18	-5	-16	-6%	21%
CC(=O)Nc1ccc(/C=C/c2nc3ccccc3o2)cc1	101*	54*	-24	129%	·
Cc1ccc(Cl)cc1N1CCN(C(=O)c2cnn(C)c2C2CCN(C(=O)OC(C)(C)C)CC2)CC1	·	·	0	·	·
O=C(Nc1n[nH]c(=S)s1)c1ccc2ccccc2c1	69*	34*	111	214%	156%
COc1cc(C(=O)c2nccc3cc(OC)c(OC)cc23)c([N+](=O)[O-])cc1OC	-5	-3	-3	?	?
SMILES	Shiga inhibitor	Cycloheximide cs	HCMV antiviral	Pf growth 96h	Pf growth 48h
Cc1nnc(NC(=O)c2nc(S(=O)(=O)Cc3ccccc3C)ncc2Cl)s1	51*	44*	-102*	35%	-9%
O=C(Nc1nccs1)c1ccc(Br)cc1	133*	27*	59	0%	0%
CC(C)(C)NC(=O)/C=C/c1cccs1	22	17*	24	77%	39%
O=C(Nc1nccs1)c1ccc(COc2ccccc2)o1	84*	50*	22	-95%	51%
CC(C)CC(NC(=O)OC(C)(C)C)c1cn([C@@H](Cc2cc3ccccc3[nH]2)C(=O)N2CCN(C(=O)OC(C)(C)C)CC2)nn1 (stereo partly specified)	-14	-3	-1	5.2µM*	?
COc1ccccc1C(=O)NCc1nnc(SCC(=O)Nc2nccs2)n1C	-19	-5	79	?	-16%

Assay outcomes from PubChem BioAssay.
